Targets with a hit are over-represented here; the source holds about 7,900 in all. About 0.6% of all pairs of compound and target were hits. Values without a mark were called inactive.
What was measured:
Experiment in all cases: log2 fold change, soluble protein after heating vs DMSO (PISA); higher = thermal stabilisation; K562 cells, 10 uM, 30 min; active = over 0.2 and 3.5 SD of the protein, either way, in both replicates (recomputed)
[1] = compound: C#Cc1cccc(Nc2ncnc3cc(OCCOC)c(OCCOC)cc23)c1 [erlotinib]
Outline: (§1)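 For each measurement, 10 μM compound was applied for 30 min to K562 cells at 2×10^6 cells/mL. Aliquots were heated for 3 min across 48°C-58°C, pooled, and extracted in PBS with 0.5% NP-40 at 4°C; the supernatant after 21,000xg for 90 min was soluble protein. This was quantified by TMTpro 16plex LC-MS/MS with channel sums equalised, and thermal stability was reported relative to control samples from duplicates, on a log2 fold-change scale.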

[2] = compound: C/C(=N\NC(=O)C1=CC(=CC=C1)S(=O)(=O)N2CCOCC2)/C3=C(C=CC(=C3)Cl)O
Outline: as §1

[3] = compound: C1=CC(=C(C=C1Cl)C2=NC3=NC=CN=C3C(=N2)NC4=CC=NC=C4)F
Outline: as §1

[4] = compound: C1=CC(=CC=C1C2=NC3=C(N2)C=C(C=C3)C(=O)N)OC4=CC=C(C=C4)Cl
Outline: as §1

[5] = compound: C1=CC2=C(C=CC(=C2)/C=C\3/C(=O)NC(=NCC4=CC=CS4)S3)N=C1
Outline: as §1

[6] = compound: C1=CC2=NC=CN=C2C=C1/C=C/3\C(=O)NC(=O)S3
Outline: as §1

[7] = compound: C1=CC=C(C=C1)C2=NC(=C(N2)C3=CC=NC=C3)C4=CC(=C(C=C4)Cl)O
Outline: as §1

[8] = compound: C1=CC=C2C(=C1)C3=NNC4=CC=CC(=C43)C2=O
Outline: as §1

[9] = compound: C1CCN(C1)C(=O)NC2=CC=CC(=C2)NC3=NC=C(C(=N3)NCCC4=CN=CN4)Br
Outline: as §1

[10] = compound: C1CN(CCC1(CC2=CC=C(C=C2)Cl)N)C3=NC=NC4=C3C=CN4
Outline: as §1

[11] = compound: C1COCCN1CCN2C3=CC=CC=C3N=C2NC(=O)C4=CC(=CC=C4)[N+](=O)[O-] [IRAK-1-4 Inhibitor I]
Outline: as §1

[12] = compound: C=CC(=O)N1CCC[C@@H](n2nc(-c3ccc(Oc4ccccc4)cc3)c3c(N)ncnc32)C1 [ibrutinib]
Outline: as §1

[13] = compound: CC(=O)c1cnc2ccc(-c3cc(Cl)c(O)c(Cl)c3)nc2c1N[C@H]1CC[C@H](CN(C)C)CC1
Outline: as §1

[14] = compound: CC(C)(C)Cn1c(N)nc2ccc(-c3[nH]c(C(C)(C)C)nc3-c3ccc(F)cc3)nc21 [ralimetinib]
Outline: as §1

[15] = compound: CC(C)(O)CC(=O)NCCn1ccc2ncnc(Nc3ccc(Oc4cccc(C(F)(F)F)c4)c(Cl)c3)c21
Outline: as §1

[16] = compound: CC(C)C1=C2N=C(C=C(N2N=C1)NCC3=CC=CC=C3)NCCCCCCN
Outline: as §1

[17] = compound: CC(C)C[C@@H](C=O)NC(=O)[C@H](CC(C)C)NC(=O)[C@H](CC(C)C)NC(=O)OCc1ccccc1
Outline: as §1

[18] = compound: CC(C)N(C[C@H]1O[C@@H](n2cnc3c(N)ncnc32)[C@H](O)[C@@H]1O)[C@H]1C[C@@H](CCc2nc3cc(C(C)(C)C)ccc3[nH]2)C1 [pinometostat]
Outline: as §1

[19] = compound: CC1=C(C(CC(=O)N1)C2=CC=C(C=C2)C(F)(F)F)C(=O)NC3=C(C=C4C(=C3)C=NN4)F
Outline: as §1

[20] = compound: CC1=C(C2=C(C=C1)C(=O)C3=CC=CC=C3N2CCCN)C
Outline: as §1

Chain of UniProt P52333 (P52333 whole entry, looked up): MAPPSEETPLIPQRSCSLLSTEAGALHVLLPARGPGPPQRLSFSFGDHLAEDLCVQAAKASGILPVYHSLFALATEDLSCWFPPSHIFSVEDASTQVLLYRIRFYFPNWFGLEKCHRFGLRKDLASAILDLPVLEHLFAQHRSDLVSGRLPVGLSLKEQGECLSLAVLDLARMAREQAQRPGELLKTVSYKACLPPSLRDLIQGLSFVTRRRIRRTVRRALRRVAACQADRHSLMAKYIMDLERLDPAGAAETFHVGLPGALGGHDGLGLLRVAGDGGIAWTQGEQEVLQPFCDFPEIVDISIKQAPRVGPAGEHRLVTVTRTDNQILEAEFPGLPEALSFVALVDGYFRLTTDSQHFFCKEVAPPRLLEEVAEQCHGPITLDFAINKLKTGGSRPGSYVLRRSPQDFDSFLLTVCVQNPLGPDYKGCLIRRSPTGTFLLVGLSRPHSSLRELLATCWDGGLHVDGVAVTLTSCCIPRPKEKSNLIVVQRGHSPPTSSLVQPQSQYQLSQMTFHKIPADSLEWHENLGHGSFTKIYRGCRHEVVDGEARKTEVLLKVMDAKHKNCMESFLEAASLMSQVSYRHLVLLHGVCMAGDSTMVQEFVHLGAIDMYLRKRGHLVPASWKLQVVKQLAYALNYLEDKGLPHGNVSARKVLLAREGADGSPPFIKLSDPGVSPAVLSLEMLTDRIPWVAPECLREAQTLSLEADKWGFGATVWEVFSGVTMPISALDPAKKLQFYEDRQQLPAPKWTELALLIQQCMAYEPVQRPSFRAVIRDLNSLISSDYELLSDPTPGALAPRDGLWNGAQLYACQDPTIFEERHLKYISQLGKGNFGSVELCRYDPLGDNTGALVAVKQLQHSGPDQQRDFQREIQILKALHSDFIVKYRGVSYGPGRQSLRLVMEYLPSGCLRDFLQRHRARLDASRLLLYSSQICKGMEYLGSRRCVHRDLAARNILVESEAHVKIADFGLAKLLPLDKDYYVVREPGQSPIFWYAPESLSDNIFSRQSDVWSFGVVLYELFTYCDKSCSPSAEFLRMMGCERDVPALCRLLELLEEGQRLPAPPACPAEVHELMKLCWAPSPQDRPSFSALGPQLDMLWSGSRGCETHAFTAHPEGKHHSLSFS
Chain of UniProt P43361 (P43361 whole entry, looked up): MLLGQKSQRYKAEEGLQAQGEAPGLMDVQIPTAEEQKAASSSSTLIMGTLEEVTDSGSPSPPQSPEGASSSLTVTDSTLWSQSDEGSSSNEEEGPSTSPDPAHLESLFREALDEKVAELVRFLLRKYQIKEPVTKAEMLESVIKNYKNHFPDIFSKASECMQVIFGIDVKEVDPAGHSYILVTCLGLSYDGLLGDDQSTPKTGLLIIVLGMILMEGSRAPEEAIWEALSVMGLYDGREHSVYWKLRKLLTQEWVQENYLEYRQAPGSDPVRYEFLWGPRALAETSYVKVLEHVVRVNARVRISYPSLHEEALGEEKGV
Chain of UniProt Q13422 (Q13422 whole entry, looked up): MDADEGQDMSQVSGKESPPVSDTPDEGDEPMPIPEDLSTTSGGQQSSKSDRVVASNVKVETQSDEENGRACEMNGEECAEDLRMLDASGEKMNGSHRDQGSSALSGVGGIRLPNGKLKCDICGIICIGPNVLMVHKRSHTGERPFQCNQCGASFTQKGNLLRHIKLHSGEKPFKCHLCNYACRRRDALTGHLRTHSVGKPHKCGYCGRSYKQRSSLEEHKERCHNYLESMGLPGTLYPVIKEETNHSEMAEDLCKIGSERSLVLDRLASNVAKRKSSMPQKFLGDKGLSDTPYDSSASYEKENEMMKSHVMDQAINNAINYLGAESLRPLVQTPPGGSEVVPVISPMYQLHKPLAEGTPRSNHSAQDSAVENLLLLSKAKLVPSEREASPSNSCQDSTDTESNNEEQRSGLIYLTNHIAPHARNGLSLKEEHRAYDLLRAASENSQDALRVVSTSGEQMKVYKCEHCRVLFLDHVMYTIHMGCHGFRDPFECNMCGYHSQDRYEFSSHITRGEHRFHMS
Chain of UniProt Q32MZ4 (Q32MZ4 whole entry, looked up): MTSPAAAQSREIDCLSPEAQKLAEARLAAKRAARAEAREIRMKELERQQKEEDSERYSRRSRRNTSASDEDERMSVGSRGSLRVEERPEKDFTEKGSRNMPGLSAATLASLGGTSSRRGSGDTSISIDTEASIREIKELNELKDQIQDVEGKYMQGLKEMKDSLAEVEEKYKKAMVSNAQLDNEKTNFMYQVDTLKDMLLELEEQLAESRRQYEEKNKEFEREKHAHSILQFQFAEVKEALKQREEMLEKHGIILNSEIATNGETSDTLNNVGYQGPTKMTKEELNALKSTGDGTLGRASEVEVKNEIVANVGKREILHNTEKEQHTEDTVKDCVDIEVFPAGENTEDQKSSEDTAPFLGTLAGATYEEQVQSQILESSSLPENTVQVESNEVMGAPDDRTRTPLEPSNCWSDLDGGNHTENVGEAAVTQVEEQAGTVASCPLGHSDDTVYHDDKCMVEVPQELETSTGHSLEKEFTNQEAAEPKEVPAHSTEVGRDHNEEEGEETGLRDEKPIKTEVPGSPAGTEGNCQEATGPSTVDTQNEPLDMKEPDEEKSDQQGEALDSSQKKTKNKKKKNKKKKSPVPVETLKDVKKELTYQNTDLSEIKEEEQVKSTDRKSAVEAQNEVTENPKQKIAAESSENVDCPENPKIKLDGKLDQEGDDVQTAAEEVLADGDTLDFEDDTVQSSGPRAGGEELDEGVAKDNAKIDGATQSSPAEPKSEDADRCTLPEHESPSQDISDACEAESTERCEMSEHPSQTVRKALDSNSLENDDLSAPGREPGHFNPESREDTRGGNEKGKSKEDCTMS
Chain of UniProt O43513 (O43513 whole entry, looked up): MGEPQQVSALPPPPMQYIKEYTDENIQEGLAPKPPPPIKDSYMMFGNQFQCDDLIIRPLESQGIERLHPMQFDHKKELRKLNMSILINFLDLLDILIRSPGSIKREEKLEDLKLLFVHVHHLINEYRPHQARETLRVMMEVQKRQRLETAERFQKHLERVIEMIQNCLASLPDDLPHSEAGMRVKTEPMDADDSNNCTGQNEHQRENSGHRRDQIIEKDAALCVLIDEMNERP
Chain of UniProt O95819 (O95819 whole entry, looked up): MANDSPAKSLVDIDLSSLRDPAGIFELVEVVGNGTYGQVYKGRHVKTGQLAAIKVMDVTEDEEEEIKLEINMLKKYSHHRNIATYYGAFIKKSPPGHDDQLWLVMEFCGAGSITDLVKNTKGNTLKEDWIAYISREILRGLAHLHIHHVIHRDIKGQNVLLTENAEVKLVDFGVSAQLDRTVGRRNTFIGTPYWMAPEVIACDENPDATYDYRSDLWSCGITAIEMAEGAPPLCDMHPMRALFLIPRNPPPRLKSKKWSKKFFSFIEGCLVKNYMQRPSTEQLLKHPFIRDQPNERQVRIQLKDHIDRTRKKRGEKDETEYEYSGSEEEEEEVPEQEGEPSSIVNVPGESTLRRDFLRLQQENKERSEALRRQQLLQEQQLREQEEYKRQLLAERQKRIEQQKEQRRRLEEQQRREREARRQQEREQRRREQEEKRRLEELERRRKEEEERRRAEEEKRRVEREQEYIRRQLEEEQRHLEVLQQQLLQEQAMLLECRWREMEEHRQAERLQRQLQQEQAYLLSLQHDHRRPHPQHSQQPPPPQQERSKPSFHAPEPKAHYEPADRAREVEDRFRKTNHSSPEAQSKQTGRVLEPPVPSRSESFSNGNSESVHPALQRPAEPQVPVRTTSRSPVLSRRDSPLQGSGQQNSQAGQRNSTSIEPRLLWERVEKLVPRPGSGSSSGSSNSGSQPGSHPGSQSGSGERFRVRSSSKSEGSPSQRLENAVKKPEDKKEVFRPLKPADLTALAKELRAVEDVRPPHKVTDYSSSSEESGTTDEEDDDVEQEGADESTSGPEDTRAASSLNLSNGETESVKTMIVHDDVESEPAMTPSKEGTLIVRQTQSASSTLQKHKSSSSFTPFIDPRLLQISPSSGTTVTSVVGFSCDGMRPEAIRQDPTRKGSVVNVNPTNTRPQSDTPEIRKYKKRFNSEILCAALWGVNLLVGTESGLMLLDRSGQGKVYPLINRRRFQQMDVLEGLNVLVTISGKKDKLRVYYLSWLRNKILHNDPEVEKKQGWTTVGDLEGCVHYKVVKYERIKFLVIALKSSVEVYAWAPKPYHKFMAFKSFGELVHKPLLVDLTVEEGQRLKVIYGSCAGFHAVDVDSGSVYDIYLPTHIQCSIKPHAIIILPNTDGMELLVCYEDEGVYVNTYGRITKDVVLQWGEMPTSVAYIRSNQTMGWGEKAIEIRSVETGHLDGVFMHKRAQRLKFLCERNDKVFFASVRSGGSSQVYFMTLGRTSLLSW
Chain of UniProt P55082 (P55082 whole entry, looked up): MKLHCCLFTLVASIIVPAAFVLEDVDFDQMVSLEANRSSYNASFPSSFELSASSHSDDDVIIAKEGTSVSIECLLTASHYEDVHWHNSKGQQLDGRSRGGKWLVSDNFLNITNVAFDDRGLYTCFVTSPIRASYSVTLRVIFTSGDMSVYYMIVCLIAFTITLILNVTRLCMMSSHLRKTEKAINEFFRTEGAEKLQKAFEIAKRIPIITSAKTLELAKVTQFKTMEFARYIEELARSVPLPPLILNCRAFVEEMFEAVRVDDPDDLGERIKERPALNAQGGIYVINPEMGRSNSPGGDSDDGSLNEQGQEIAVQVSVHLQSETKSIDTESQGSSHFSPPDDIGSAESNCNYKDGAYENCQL
Chain of UniProt A4D2B0 (A4D2B0 whole entry, looked up): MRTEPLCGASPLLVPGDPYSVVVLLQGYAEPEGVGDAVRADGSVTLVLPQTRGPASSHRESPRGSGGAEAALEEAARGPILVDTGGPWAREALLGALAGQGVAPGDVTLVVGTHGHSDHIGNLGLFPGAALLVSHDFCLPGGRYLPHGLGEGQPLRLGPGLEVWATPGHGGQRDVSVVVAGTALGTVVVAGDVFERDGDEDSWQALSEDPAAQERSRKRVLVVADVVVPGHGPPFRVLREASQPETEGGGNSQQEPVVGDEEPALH

Row | Target | log2 fold change [1] | log2 fold change [2] | log2 fold change [3] | log2 fold change [4] | log2 fold change [5] | log2 fold change [6] | log2 fold change [7] | log2 fold change [8] | log2 fold change [9] | log2 fold change [10] | log2 fold change [11] | log2 fold change [12] | log2 fold change [13] | log2 fold change [14] | log2 fold change [15] | log2 fold change [16] | log2 fold change [17] | log2 fold change [18] | log2 fold change [19] | log2 fold change [20]
1 | KIF11 (UniProt P52732) | 0.042 | 0.032 | -0.106 | -0.058 | 0.038 | 0.012 | -0.168 | 0.011 | -0.017 | -0.158 | -0.097 | -0.049 | 0.063 | 0.045 | -0.024 | -0.229 | 0.04 | 0.188 | 0.006 | -0.014
2 | ITGA2B (UniProt P08514) | -0.046 | -0.051 | 0.023 | 0.06 | -0.023 |  | 0 | -0.133 | 0.065 | -0.13 | -0.045 |  | -0.045 | 0.054 | -0.172 | 0.462 | 0.026 | -0.064 | 0.099 | -0.121
3 | KPNA4 (UniProt O00629) | 0.016 | 0.023 | 0.037 | 0.023 | 0.005 | 0.03 | 0.027 | -0.024 | 0.003 | 0.003 | 0.008 | -0.016 | -0.057 | -0.048 | 0.028 | -0.063 | -0.02 | -0.001 | 0.041 | -0.347 (active)
4 | MED7 (UniProt O43513) | 0.065 | -0.109 | 0.041 | 0.053 | 0.065 | 0.015 | 0.017 | -0.152 | -0.114 | 0.039 | 0.042 | 0.042 | 0.001 | 0.113 | 0.022 | -0.078 | -0.068 | 0.113 | 0.403 (active) | 0.119
5 | LRRFIP1 isoform 4 (UniProt Q32MZ4) | -0.122 | -1.2 (active) | -0.121 | -0.006 | -0.045 |  |  | 0.072 |  |  | -0.06 |  | 0.163 |  | -0.019 | 0.031 |  | -0.019 |  | 
6 | LAMP2 isoform 2 (UniProt P13473) | -0.072 | 0.02 | 0.041 | 0.082 | -0.022 | 0.088 |  | -0.007 | 0.018 | 0.049 | 0.127 | -0.007 | 0.012 |  | 0.115 | -0.713 (active) |  | -0.026 | 0.03 | -0.078
7 | KIFBP (UniProt Q96EK5) | -0.034 | 0.147 | 0 | 0.017 | 0.074 | -0.015 | -0.008 | 0.03 | 0.014 | -0.058 | -0.019 | 0.011 | -0.033 | -0.02 | -0.045 | -0.172 | 0.2 | 0.019 | -0.034 | 0.054
8 | MELK (UniProt Q14680) | 0.067 | -0.067 | 0.018 | 0.027 | 0.033 | 0.009 |  | 0.031 | -0.027 | -0.086 | 0.021 | 0.032 | -0.84 (active) |  | -0.085 | 0.092 |  | 0.013 | 0.337 | 0.011
9 | KIF13A isoform 4 (UniProt Q9H1H9) |  | 0.21 |  |  | 0.161 |  |  | 0.021 |  |  |  |  | 0.123 |  |  |  |  |  |  | 
10 | ILF3 (UniProt Q12906) |  |  | -0.083 |  |  | 0.128 |  |  |  |  | -0.058 | 0.036 |  |  | 0.191 |  |  | 0.029 | -0.126 | 
11 | MAGEA8 (UniProt P43361) | 0.033 | 0.038 |  | -0.075 | -0.04 | 0.132 | -0.028 | -0.098 | 0.052 | 0.099 | 0.014 | -0.086 | 0.128 | -0.02 |  | -0.146 | 0.068 | 0.024 | 0.077 | -0.265
12 | JAK3 (UniProt P52333) | -0.178 |  | 0.062 | -0.013 |  | 0.021 | -0.207 |  | 0.059 | -0.024 | -0.01 | -0.052 |  | -0.184 | -0.045 | 0.072 | -0.043 | -0.082 | 0.009 | -0.089
13 | MFSD12 isoform 3 (UniProt Q6NUT3) | 0.062 | -0.062 |  | 0.077 | -0.035 |  |  | 0.024 | -0.088 | -0.099 |  |  | -0.002 |  |  | -0.474 (active) |  |  |  | -0.066
14 | MFAP3 (UniProt P55082) |  | 0.202 | -0.021 |  | 0.029 | -0.106 |  | -0.142 | -0.088 | 0.064 |  | -0.027 | -0.067 |  | -0.165 |  |  |  |  | -0.111
15 | IKZF1 isoform 2 (UniProt Q13422) | 0.017 |  |  | -0.006 |  | 0.046 | 0.047 |  | -0.38 (active) | -0.016 |  | 0.252 |  | 0.152 |  | 0.031 | 0.159 |  | -0.041 | 0.418 (active)
16 | IKZF1 (UniProt R9R4D9) |  |  |  |  |  |  |  |  | -0.055 | -0.13 | -0.1 |  |  |  |  |  |  | -0.103 |  | 0.385
17 | MAP4K4 isoform 6 (UniProt O95819) |  |  |  |  |  |  |  |  | -0.168 | -0.025 |  |  |  |  |  |  |  |  | -0.033 | 0.143
18 | MAML1 (UniProt Q92585) | 0.369 |  | 0.004 | 0.082 |  |  | -0.004 |  |  |  | 0.117 |  |  | 0.013 | 0.02 | 0.016 | -0.043 | -0.133 |  | 
19 | MBLAC1 (UniProt A4D2B0) | 0.074 | -0.042 |  | 0.026 | 0.036 | 0.019 | 0.002 | -0.024 |  |  | 0.371 | -0.03 | 0.001 | -0.074 |  | 0.126 | -0.011 | -0.163 |  | 

— the supplement of paper PMC10849652
